# Most compounds without a hit are left out; they make up all but 3% or so of the library.
# PAFAH1B2 FP inh: blocks human PAF acetylhydrolase 1b catalytic subunit 2 | 340,000 compounds, 1.2% hits | AID 492953 | P68402 | recombinant PAFAH1B2, FP-rhodamine activity probe, fluorescence polarization | inhibition, % at 3.39 µM;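 active means inhibition above the mean of all tested compounds plus 3 SD, cut at about 24% in these data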;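 further: 0% = enzyme with DMSO and 100% = wells lacking PAFAH1B2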
# Target sequence (P68402 whole entry, looked up): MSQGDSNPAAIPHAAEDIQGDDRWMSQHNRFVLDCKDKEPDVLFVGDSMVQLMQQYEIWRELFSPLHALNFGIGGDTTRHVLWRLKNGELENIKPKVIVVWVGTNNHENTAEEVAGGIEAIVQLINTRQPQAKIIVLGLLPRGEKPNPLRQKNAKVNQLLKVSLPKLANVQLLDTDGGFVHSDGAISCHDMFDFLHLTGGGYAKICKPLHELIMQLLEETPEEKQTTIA
# pPAFAH FP inh: pPAFAH (human) enzyme inhibition; recombinant pPAFAH, FP-rhodamine probe fluorescence polarization; inhibition, % at 3.39 µM; 330,000 compounds, 1.5% hits; AID 463082;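 active means inhibition above the mean inhibition across the screen plus 3 SD, cut at about 25% in these data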;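 further: inhibitors block binding of the rhodamine activity-based probe so polarization drops; 0% = enzyme with DMSO and 100% = wells lacking pPAFAH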
# PAFAH2 FP inh: inhibitors of human PAFAH2; Q99487; recombinant PAFAH2, FP-rhodamine activity probe, fluorescence polarization; inhibition, % at 3.39 µM; 340,000 compounds, 0.99% hits;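 active means inhibition above the mean over all tested compounds plus 3 SD, cut at about 30% in these data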;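 further: inhibitors block probe labeling of enzyme so polarization drops; 0% = enzyme with DMSO and 100% = wells lacking PAFAH2 protein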
# ATG4B inhibitor: blocks human ATG4B protease cleavage of LC3 substrate; ATG4B cleavage of LC3-PLA2, NBD-HPC fluorescence, 1 h; 340,000 compounds, 0.51% hits; Q9Y4P1; inhibition, % at 8.33 µM; in the data active means inhibition above about 40%
# Target sequence (Q9Y4P1 whole entry, looked up): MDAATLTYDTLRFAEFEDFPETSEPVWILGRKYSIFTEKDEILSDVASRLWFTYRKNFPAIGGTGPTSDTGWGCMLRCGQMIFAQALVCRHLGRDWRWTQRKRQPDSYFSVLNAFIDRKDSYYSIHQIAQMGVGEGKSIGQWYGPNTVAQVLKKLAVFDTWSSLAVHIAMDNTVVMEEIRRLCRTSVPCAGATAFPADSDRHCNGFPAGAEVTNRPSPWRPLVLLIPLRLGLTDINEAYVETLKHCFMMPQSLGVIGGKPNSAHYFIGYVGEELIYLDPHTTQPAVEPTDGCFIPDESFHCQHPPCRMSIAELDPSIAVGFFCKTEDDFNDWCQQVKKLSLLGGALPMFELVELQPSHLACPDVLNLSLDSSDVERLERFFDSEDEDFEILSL
# PAFAH1B3 FP inh: inhibitors of human PAFAH1B3; AID 492972; inhibition, % at 3.39 µM; 340,000 compounds, 0.28% hits; recombinant PAFAH1B3, FP-rhodamine probe, fluorescence polarization; Q15102;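 active means inhibition above the screen-wide average of all tested compounds plus 3 SD, cut at about 25% in these data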;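 further: 0% = enzyme with DMSO only and 100% = wells lacking PAFAH1B3 protein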
# DAGLB inh: diacylglycerol lipase beta (human) inhibition; HEK293T DAGLB membrane lysate, EnzChek fluorogenic substrate; inhibition, % at 5.17 µM; 340,000 compounds, 0.059% hits; in the data active means inhibition above about 34%;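 further: 0% = enzyme with vehicle and 100% = wells lacking enzyme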
# PAFAH2 FP conf: confirmation of human PAFAH2 inhibitors. 2,300 compounds, 65% hits. recombinant PAFAH2, FP-rhodamine activity probe, fluorescence polarization. shares compounds with PAFAH2 FP inh. AID 493030. inhibition, % at 3.39 µM;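 active means mean inhibition over three repeats above a set limit taken from the earlier primary screen, cut at about 30% in these data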;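 further: inhibitor blocks binding of rhodamine activity probe so polarization falls; 0% = enzyme with DMSO and 100% = wells lacking PAFAH2 protein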
# Starred values were filed as active, the others as inactive; . = no result shown.
SMILES,PAFAH1B2 FP inh,pPAFAH FP inh,PAFAH2 FP inh,ATG4B inhibitor,PAFAH1B3 FP inh,DAGLB inh,PAFAH2 FP conf
Cc1ccccc1C(=O)NCCCNC(=O)c1ccco1,6,-2,4,-2,7,1,.
CC(CS(=O)(=O)c1ccc2c(c1)NC(=O)CS2)C(=O)NCc1ccccc1Cl (stereo not drawn),2,14,9,18,-4,5,.
O=C(COC(=O)/C=C/c1ccc(C(F)(F)F)cc1)NCC1CCCCC1,3,3,30*,-11,2,2,22
Cc1cc(Nc2cccc(Br)c2)c2ccccc2n1,-3,2,50*,-2,4,2,8
Cc1ccc2nc(N3C(=O)C(O)=C(C(=O)c4ccc(C)o4)C3c3ccco3)sc2c1 (stereo not drawn),3,18,16,-30,2,3,.
COc1cc(NC(=O)c2cccs2)c(OC)cc1NC(=O)CCC(=O)Nc1ccc(C)cc1,2,11,4,1,5,-3,.
Cc1cccc(-n2c(-c3ccoc3C)n[nH]c2=S)c1,-1,-1,-3,37,6,-1,.
Cn1nc(C(=O)OCC(=O)Nc2ccc3ccccc3c2)c2ccccc2c1=O,-3,5,3,-18,6,-4,.
COc1cc(/C=C/C(=O)OCC(=O)Nc2ccc3c(c2)OCCO3)ccc1O,3,10,75*,-15,0,-1,80*
CC(=O)Nc1cc2c(cc1Br)-c1ccccc1C2,7,.,-4,-10,12,-4,.
COc1ccc(CN2C(=O)c3cccnc3C2=O)cc1S(=O)(=O)N1CCOc2ccc(Cl)cc21,-1,0,30*,-4,9,3,18
Cn1cnnc1SCC(=O)Nc1ccc(N2CCCCC2)cc1,1,-1,4,-1,-2,-1,.
CCC(=O)c1ccc(OCC(=O)OCC(=O)NCCC2=CCCCC2)cc1,0,3,0,-8,0,2,.
Cc1ccc(CC(=O)Nc2nccs2)cc1C,-5,-1,-7,4,-5,1,.
CC1=C(C(=O)Nc2cccc(C(=O)NC(C)c3ccccc3)c2)SCCO1 (stereo not drawn),7,16,2,-8,6,2,.
CN(CC(=O)NCCc1ccc(S(N)(=O)=O)cc1)S(=O)(=O)c1ccc(Br)s1,6,10,-6,-9,2,-1,.
Cc1cc(C(=O)OCC(=O)NC2(C#N)CCCCC2)c(C)o1,3,8,75*,-5,7,-1,75*
O=C(OCC(=O)N1CCc2ccccc21)c1ccccc1F,6,11,57*,0,2,-1,53*
N=C1S/C(=C\c2ccc(-c3cccc(Cl)c3)o2)C(=O)N1c1nccs1,8,16,45*,12,11,15,23
O=C(COC(=O)c1ccccc1)NC12CC3CC(CC(C3)C1)C2,3,5,79*,-2,2,2,89*
CSCC[C@H](NC(=O)Nc1ccc(Oc2ccccc2)cc1)C(=O)O,6,1,38*,-9,7,1,22
O=C(CSc1nnnn1-c1ccccc1)NCC1(N2CCCCC2)CCCCC1,2,0,1,1,-3,-1,.
Oc1ccccc1/C=N/NC(=S)NC1CC2CC1C1C=CCC21 (stereo not drawn),13,14,52*,13,20,-1,14
Cc1cnc(C(=O)OCC(=O)Nc2ccc(Cl)cn2)cn1,1,-7,7,4,-1,1,.
CC(C)C1=CC(=Nc2ccc(S(N)(=O)=O)cc2)C=C(C(C)C)C1=O,3,.,-2,-4,-4,-1,.
SMILES,PAFAH1B2 FP inh,pPAFAH FP inh,PAFAH2 FP inh,ATG4B inhibitor,PAFAH1B3 FP inh,DAGLB inh,PAFAH2 FP conf
C=CCn1c(O)c(C=Nc2ccc(Cc3ccncc3)cc2)c(=O)[nH]c1=S,7,9,32*,-11,4,3,21
CC1CCN(S(=O)(=O)c2ccc(NC(=O)CN3CCCC3)cc2)CC1,15,8,-1,4,4,1,.
Cc1c(C(=O)N2CCCCCC2)c(S(=O)(=O)Nc2ccc(F)cc2)c(C)n1C,2,3,0,0,4,2,.
COc1cccc(NC(=O)COC(=O)c2ccccc2F)c1,-2,13,76*,6,7,-4,70*
COC(=O)N[C@@H]1C[C@H]2[C@@H]3CC[C@H]4C[C@@H](OC)CC[C@]4(C)[C@H]3CC[C@@]12C,-2,7,0,0,10,-41,.
CC(=O)Oc1ccc(-c2nc3ccccc3c(=O)o2)cc1,3,-1,19,-7,11,0,.
CC(C)Oc1cccc(C(=O)C2CCCN(Cc3cnn(C(C)C)c3)C2)c1 (stereo not drawn),2,2,3,-5,-2,-1,.
COc1ccc(/C=C2\Oc3cc(OCC(=O)N4CCC[C@H]4C(=O)O)ccc3C2=O)c(OC)c1,-3,-6,-1,-37,11,-4,.
CC(=O)N1CCN(S(=O)(=O)c2cccc(C(=O)OCC(=O)Nc3c(Cl)cccc3C(F)(F)F)c2)CC1,4,.,44*,-14,2,0,32*
CC(=O)c1cccc(NC(=O)COC(=O)c2cccc(N3C(=O)c4ccccc4C3=O)c2)c1,-1,1,52*,1,6,0,46*
O=C(COC(=O)c1ccco1)Nc1ccc2c(c1)OCO2,6,7,63*,-15,6,0,66*
COc1ccc(OC)c(/C=C/C(=O)OCC(=O)NC2CCCCCCC2)c1,8,20,90*,8,5,-1,86*
Cc1ccsc1C(=O)OCc1nnc(-c2ccccc2)o1,2,11,51*,5,2,-8,29
Cc1ccc(C)c(N=Cc2cc3c(cc2[N+](=O)[O-])OCO3)c1,-3,18,14,2,9,10,.
CCCCOC(=O)c1ccc(NC(=O)COC(=O)c2ccc3ncsc3c2)cc1,-4,-4,61*,-69,0,-4,63*
NC(Cc1ccc(Oc2ccc(O)cc2)cc1)C(=O)O (stereo not drawn),.,4,.,.,.,.,.
C/C=C/c1ccc(OCC(=O)O)c(OC)c1,5,4,-3,3,2,1,.
O=C(COC(=O)/C=C/c1cccc(F)c1)Nc1ccccc1,3,10,76*,10,12,-2,82*
COc1ccc(CN(C)C(=O)c2ccc(NS(=O)(=O)c3ccc4[nH]c(=O)[nH]c4c3)cc2)c(OC)c1OC,4,-2,2,4,14,0,.
CC(C)=CCc1c(O)ccc2c1OC(c1ccc(O)c(O)c1)CC2=O (stereo not drawn),6,20,7,-15,15,2,.
CC1(C)CC(=O)C/C(=N/NC(=O)COc2ccc(Cl)cc2Cl)C1,-2,11,40*,-5,11,-5,22
N/C(CC(=O)Nc1ccc(F)c(Cl)c1)=N\OC(=O)c1cccs1,10,-4,48*,-4,-1,-3,36*
O=C(NN=Cc1c(O)ccc2ccccc12)c1ccncc1,4,.,-1,-14,18,-13,.
